Compound activity deposited in PubChem by Broad Institute.
An excerpt weighted towards active compounds, which were near 6.7% of everything screened.
Pf Dd2 growth: blocks growth of Plasmodium falciparum Dd2 parasites; activity change, % at 10 µM; P. falciparum Dd2 growth, SYBR Green, 72 h; active compounds read low; 94,000 compounds, 2.3% hits; in the data active means activity change below about -80%
C diff growth: inhibitors of Clostridium difficile growth; Clostridium difficile clinical isolate growth, OD600, 24 h; active compounds read low; growth activity, negative = inhibition, % at 16 µg/mL (by protocol); 86,000 compounds, 0.25% hits; AID 1259249;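 active means mean growth activity at or below -80% and every replicate also at or below -80%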;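 further: 0% = DMSO wells and -100% = levofloxacin 16 µg/mL wells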
T cruzi growth-1: T. cruzi proliferation inhibition | 77,000 compounds, 5.9% hits | inhibition, % at 8.34 µM | T. cruzi beta-gal in NIH3T3, GalScreen luminescence, 90 h;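 active means mean inhibition above about 93%, with at least 55% of replicates each passing it, limit read from the data, passing the limit was not always enough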
T cruzi growth-2: blocks T. cruzi growth in NIH3T3 host cells; shares compounds with T cruzi growth-1; inhibition, % at 8.35 µM; 5,600 compounds, 72% hits; T. cruzi beta-gal in NIH3T3, GalScreen luminescence, 90 h;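 active means mean replicate inhibition above about 95% and at least 55% of replicates individually reaching it, limit read from the data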
T cruzi growth-3: Trypanosoma cruzi proliferation inhibition; T. cruzi beta-gal in NIH3T3, GalScreen luminescence, 90 h; shares compounds with T cruzi growth-1; inhibition, % at 2.09 µM; 5,600 compounds, 21% hits; AID 651740;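 active means mean inhibition above about 95%, with at least 55% of replicates also reaching it, limit read from the data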;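 further: plate controls were neutral control median for no effect and positive control median for full effect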
3T3 cytotox: NIH/3T3 (mouse) viability loss; shares compounds with T cruzi growth-1; NIH/3T3 viability, CellTiter-Glo ATP luminescence, 90 h; cytotoxicity (signal decrease), % at 8.35 µM; 5,600 compounds, 14% hits; AID 651742;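 active means mean signal decrease across replicates above about 35% based on untreated-well scatter, with enough replicates individually passing, limit read from the data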;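 further: 0% = median of neutral control wells and 100% = median of positive control wells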
NIH3T3 tox 2: NIH/3T3 (mouse) viability loss; shares compounds with T cruzi growth-1; NIH/3T3 viability, CellTiter-Glo ATP luminescence, 90 h; AID 651744; inhibition, % at 24.9 µM; 5,600 compounds, 56% hits;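 active means mean loss of cell viability signal at or above a set limit, and enough replicates individually reaching it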;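 further: 0% = median of neutral control wells and 100% = median of positive control wells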
* hit, by the source's call.

`C[C@H]1CN([C@@H](C)CO)C(=O)c2cccc(NS(=O)(=O)c3cn(C)cn3)c2O[C@@H]1CN(C)C(=O)Nc1ccc2c(c1)OCO2` gave Pf Dd2 growth 31.9 and T cruzi growth-1 -84.3.
CN1c2ccc(-c3cccc(C#N)c3)cc2[C@@H]2[C@@H](CCN2C(=O)Nc2cc(F)ccc2F)[C@@H]1CO was read as Pf Dd2 growth -22.8, C diff growth 6.1, T cruzi growth-1 inconclusive, T cruzi growth-2 99.6*, T cruzi growth-3 93.3, 3T3 cytotox 22.3 and NIH3T3 tox 2 13.2.
Screening Cc1ccccc1-c1ccc([C@H]2[C@@H](CO)N3CCCCN(S(=O)(=O)c4cn(C)cn4)C[C@H]23)cc1 returned Pf Dd2 growth 16.6, C diff growth -10.0, T cruzi growth-1 101.6*, T cruzi growth-2 60.6, T cruzi growth-3 14.0, 3T3 cytotox 7.9 and NIH3T3 tox 2 43.5*.
Screening CCc1cnc(N2[C@H](CO)[C@H](c3ccc(C4=CCCCC4)cc3)[C@@H]2C#N)s1 returned Pf Dd2 growth -7.2, C diff growth -7.7, T cruzi growth-1 103.5*, T cruzi growth-2 104.5*, T cruzi growth-3 101.7*, 3T3 cytotox 38.0* and NIH3T3 tox 2 40.0*.
C[C@H]1CCCCO[C@H](CN(C)C(=O)NC2CCCCC2)[C@@H](C)CN([C@@H](C)CO)C(=O)c2cc(NS(=O)(=O)c3cccs3)ccc2O1 was read as Pf Dd2 growth -38.7, C diff growth 8.0 and T cruzi growth-1 64.3.
For C[C@@H]1CN([C@@H](C)CO)C(=O)c2cccc(NC(=O)C3CC3)c2O[C@@H]1CN(C)C(=O)NC1CCCCC1 the results were Pf Dd2 growth -3.7, C diff growth 5.4 and T cruzi growth-1 31.8.
For Cc1ccc(S(=O)(=O)N(C)C[C@@H]2Oc3ccc(NC(=O)Cn4cnnn4)cc3CC(=O)N([C@@H](C)CO)C[C@H]2C)cc1 the results were Pf Dd2 growth -35.0, C diff growth -5.5 and T cruzi growth-1 18.5.
Screening C[C@@H]1CN([C@@H](C)CO)C(=O)Cc2cc(NC(=O)Nc3ccc(C(F)(F)F)cc3)ccc2O[C@@H]1CN(C)C(=O)Nc1ccc2c(c1)OCO2 returned Pf Dd2 growth -64.3, C diff growth -8.4 and T cruzi growth-1 13.4.
CCc1csc(N2[C@H](C#N)[C@H](c3ccc(C4=CCCC4)cc3)[C@@H]2CO)n1 was read as Pf Dd2 growth -35.6, C diff growth 1.1, T cruzi growth-1 101.6*, T cruzi growth-2 106.9*, T cruzi growth-3 112.5*, 3T3 cytotox 12.1 and NIH3T3 tox 2 36.2*.
C[C@@H]1CCCCO[C@@H](CN(C)C(=O)Nc2ccc3c(c2)OCO3)[C@@H](C)CN([C@H](C)CO)C(=O)c2cc(NC(=O)CCCCCC(=O)Nc3ccccc3N)ccc2O1 was read as Pf Dd2 growth -12.4, C diff growth 1.8 and T cruzi growth-1 40.4.
CCNC(=O)[C@@H]1[C@@H](CO)[C@@H]2Cn3c(ccc(-c4ccccc4)c3=O)[C@@H]2N1C(=O)C1CC1 was read as Pf Dd2 growth 3.0, C diff growth 0.6 and T cruzi growth-1 59.6.
Screening COc1cccc(-c2cnc3c(c2)C(=O)N([C@@H](C)CO)C[C@H](C)[C@H](CN(C)Cc2ccncc2)O3)c1 returned Pf Dd2 growth 24.9, C diff growth -0.4 and T cruzi growth-1 54.2.
Screening O=C(C[C@H]1CC[C@@H]2[C@H](COC[C@@H](O)CN2CC2CCOCC2)O1)N1CCOCC1 returned Pf Dd2 growth 0.7 and T cruzi growth-1 8.5.
`O=S(=O)(c1cccs1)N1CCCCN2[C@@H](CO)[C@H](c3ccc(Br)cc3)[C@@H]2C1` gave Pf Dd2 growth -23.5, C diff growth 30.5, T cruzi growth-1 102.7*, T cruzi growth-2 105.1*, T cruzi growth-3 31.9, 3T3 cytotox -6.0 and NIH3T3 tox 2 24.7.
N#C[C@@H]1[C@@H](c2ccc(C#CC3CCCC3)cc2)[C@H](CO)N1S(=O)(=O)c1ccccc1 was read as Pf Dd2 growth -28.9, C diff growth -19.2, T cruzi growth-1 97.4*, T cruzi growth-2 95.2*, T cruzi growth-3 106.9*, 3T3 cytotox 20.6 and NIH3T3 tox 2 104.5*.
